Results on 58 compounds are retold here after ChEMBL document CHEMBL3988442, “University of Dundee, Small-Polar-MMV Screening Library” (2021).

Molecules are shown by their SMILES. Hit rate of the full screen: of about 48,000 compounds, about 13,000 (27%) showed an effect of 50% or more. The list shows a part of the results.

For this test, the system named is Wolbachia pipientis. In words: Anti-Wolbachia Cell-Based Screen. More on the design: scale not given: in the data most compounds retested in dose-response had high values. The test is classed as functional. Conditions: 5 µM.
Consider `CCC1CN(CC(=O)Nc2sccc2C#N)CCO1` (stereo not drawn), for which the “Percent Effect” value was -10.74%. Take `CCN(Cc1cccc2c1OCO2)C(=O)Nc1cn[nH]c1`: the “Percent Effect” value was determined as 109.5%. As for `Cn1cc(CN2CCc3c(nnn3C)C2COCc2ccccc2)cn1.O=C(O)C(F)(F)F` (stereo not drawn), the “Percent Effect” value is given as -8.957%. Next, `Cc1ccc(N(C)S(=O)(=O)c2cc(C(=O)O)cs2)cc1`: 139%. Next, `CCOc1ccccc1C(C(=O)O)N(C)Cc1nnc(C)o1` (stereo not drawn): 103.2%.

On to `COCCCC1(CO)CCCN(Cc2cccc(C#N)c2)C1` (stereo not drawn), for which the “Percent Effect” value is given as 1.897%. In the case of `CN1CCN(C(=O)c2cnn(-c3ccccc3Cl)c2)CC1`, the “Percent Effect” value was 84.01%. The figure for `C[C@]1(O)CCN(Cc2cccnc2)C[C@@H]1Oc1cccc(F)c1` is 99%; for `CN(C)S(=O)(=O)N1CC[C@]2(C[C@H](OCc3ccccn3)CO2)C1.O=C(O)C(F)(F)F` it is 14.62%; for `COc1ccnc(N2CCC3(CCCN(C(C)C)C3=O)C2)n1` (stereo not drawn) it is 10.66%. `Cn1c(CN2CCC(O)CC2)nnc1C1CCCN(C(=O)C2CNC2)C1` (stereo not drawn): the “Percent Effect” value is recorded as 15.55%.

As for `Cc1ccc(NC(=O)N(C)CC(O)COCCOC(C)C)c(Br)c1` (stereo not drawn), the “Percent Effect” value is recorded as -14.49%. Regarding `CCc1nccn1C1CCCN(C(=O)CCc2nc(C(C)C)no2)C1` (stereo not drawn), the “Percent Effect” value is reported as 1.838%.

Consider `CN1CCN(Cc2cccnc2)C(=O)C12CCN(C1CCOC1)CC2.O=C(O)C(F)(F)F.O=C(O)C(F)(F)F.O=C(O)C(F)(F)F` (stereo not drawn), for which the “Percent Effect” value is 20.83%. Regarding `CC(C)c1nc(C2CCCN2c2ccnc(C3CCCC3)n2)no1` (stereo not drawn), the “Percent Effect” value is recorded as 0.08889%. The figure for `CN(Cc1ccsc1)c1nc(-c2ccccn2)nc2c1CCNCC2` is 9.446%. The figure for `COCCOc1ncccc1NCc1nc2ccccc2n1C` is 92.25%. Next, `NS(=O)(=O)c1cnc(NCC2(c3ccccc3)CCC2)s1`: -8.019%. In the case of `CN(C)C(=O)c1ccccc1NC(=O)N(C)Cc1ccccc1O`, the “Percent Effect” value is on record as -13.22%. The figure for `Cc1cc(NC(=O)N2CCCC(CO)C2)nn1-c1ccccc1Cl` (stereo not drawn) is 6.236%; for `Cn1ccc(C(=O)N2CCc3[nH]nc(Nc4ccccc4)c3C2)n1` it is 131.4%; for `N#Cc1ccc(N2CCN(c3ncccn3)CC2)c(C(F)(F)F)c1` it is 0.2646%.

For `O=C(Nc1ccc2c(c1)OCO2)N1CCCC1c1ccco1` (stereo not drawn), the “Percent Effect” value is recorded as -0.7591%. Turning to `FC(F)(F)c1cccc(N2CCC(NCc3cccnc3)CC2)c1`, the “Percent Effect” value was 10.28%. `N#CCCN(CCC#N)C(=O)COC1CCCCC1`: the “Percent Effect” value is recorded as -15.39%. `O=C1[C@@H]2CN(Cc3cc4ccccc4o3)C[C@]2(C(=O)O)CN1CC1CC1`: the “Percent Effect” value was -11.55%. Next, `COCC(=O)N1CCC2(CC1)CCN(Cc1ccccn1)C2=O.O=C(O)C(F)(F)F`: -18.96%. The figure for `O=C(c1cccs1)N1CCCn2c(nc(CN3CCCC3)cc2=O)C1` is -6.505%; for `CN(C)CCn1c2c(ccc1=O)CC(NCc1cnn(C)c1)CC2.O=C(O)C(F)(F)F.O=C(O)C(F)(F)F` (stereo not drawn) it is 92.68%.

Consider `CCOCC(=O)N1CCC(Cc2nnc(SC)n2C)CC1`, for which the “Percent Effect” value amounted to 5.722%. For the compound `Cc1nccnc1N1CC[C@@H](NC(=O)c2cnccn2)[C@H](O)C1`, the “Percent Effect” value was -17.03%. Next, `CCC(CC)NC(=O)c1cccnc1N1CCCC1c1ccccn1` (stereo not drawn): 119.8%. On to `CC(=O)NCCCC(=O)NC(C)c1nnc2n1CCC2` (stereo not drawn), for which the “Percent Effect” value is 91.49%.

With `Cc1nc(NCc2nncn2C2CC2)c2c(CC(C)C)csc2n1`, the “Percent Effect” value worked out at 109.7%.

Take `O=C(O)C(F)(F)F.O=C(O)C(F)(F)F.c1ccc(OC[C@]23COC[C@H]2CN(c2ncccn2)C3)nc1`: the “Percent Effect” value stood at -14.79%. Regarding `Cc1ccc2nc(CN3CCN(C4CCCCC4)C(=O)C3)cc(O)c2c1`, the “Percent Effect” value was determined as -5.19%.

On to `Cc1nccn1C1CCCN(C(=O)c2cccc3c2OCO3)C1` (stereo not drawn), for which the “Percent Effect” value was found to be 116.3%. The figure for `Oc1cc(CNCCCN2CCCC2)nc2ccc(F)cc12` is 15.84%; for `Cc1cc2cc(C(=O)N[C@@H]3CC[C@@H](N4CCCC4)[C@@H]3O)ccc2o1` it is 117.2%; for `O=C(NCc1cccnc1OCC(F)(F)F)N1CCOCC1` it is -14.27%. With `Cn1cccc1-c1cc(C(=O)NCCc2nnc(N)s2)[nH]n1`, the “Percent Effect” value is -4.601%. The figure for `O=C(NCC1(O)CCSC1)c1ccn(-c2ccccc2F)n1` (stereo not drawn) is -10.8%. The figure for `CC1CN(C)c2ccccc2CN1C(=O)c1ccncc1` (stereo not drawn) is -3.17%. The figure for `COc1ccc(CCNC(=O)C2CCOC2)c(Cl)c1` (stereo not drawn) is -19.93%. Turning to `CCn1cc(CN2CCc3nc(-c4ccccn4)nc(O)c3C2)cn1`, the “Percent Effect” value is given as 107.7%.

For `COc1ncc(C(=O)NCc2ccc(Br)cc2)cn1`, the “Percent Effect” value is recorded as 4.726%. The figure for `Cc1nc(O)cc(C2CCN(Cc3ccc(F)c(F)c3)C2)n1.O=C(O)CC(O)(CC(=O)O)C(=O)O` (stereo not drawn) is 92.59%. Regarding `Cc1n[nH]c(CN2CCN(C(=O)C3CCC3)[C@@H]3CS(=O)(=O)C[C@@H]32)n1`, the “Percent Effect” value is given as -3.785%.

In the case of `O=C(NC1CCCN(c2ccc(OC(F)F)cc2)C1)c1cnccn1` (stereo not drawn), the “Percent Effect” value was -2.478%. Next, `CC1c2ncc(COc3cccnc3)n2CCN1Cc1ccco1` (stereo not drawn): 103.4%.

Consider `CCN(CC)C(=O)Cn1ccc2cc(NC(=O)C3CC3)ccc21`, for which the “Percent Effect” value is -9.83%. Next, `CC1(Cc2ccc(Cl)cc2)Cc2cc(CCC(=O)O)ccc2O1` (stereo not drawn): 128.5%; `Cc1cnc(CN2CCOC(Cn3nc(C)nc3C)C2)cn1` (stereo not drawn): 1.014%. In the case of `CCn1nc(CC(C)C)cc1C(=O)N1CC(N2CCCCC2C)C1` (stereo not drawn), the “Percent Effect” value is on record as 1.245%.

For the compound `O=C(NCCn1cnc(C2CCCC2)cc1=O)c1ccc(=O)[nH]n1`, the “Percent Effect” value is -1.303%.

On to `CNC(=O)Cc1ccc(NC(=O)NCC(C)c2ncc(C)s2)cc1` (stereo not drawn), for which the “Percent Effect” value is 5.803%. Next, `Cc1nc(CN2CC[C@H]3[C@H]2CCN3c2nncs2)cs1.O=C(O)C(F)(F)F.O=C(O)C(F)(F)F`: 10.04%; `COCC1CN(C(=O)Cc2cccc(F)c2)Cc2ccnn2C1.O=C(O)C(F)(F)F` (stereo not drawn): 13.65%.
